“And” between values parts separate entries of the source, which are not always exact repeats. Equal entries are not always repeated. Records with an inconclusive call do not appear. The source holds several records for some structures; these can differ, active in one and inactive in another. The source made the active and inactive calls. The calls were made as follows: active = hit-call score of the fitted dose curve at least 0.9, where 1 is the maximum; inconclusive = response in the unintended direction; inactive = score below 0.9.
Experiments:
[1] = biological target: bovine Estrogen Receptor (ER), ESR1 (gene 407238) (UniProt P49884); assay: NVS_NR_bER: NovaScreen (NVS) Nuclear Receptor Binding Assay for bovine Estrogen Receptor (ER) (AID 2283345);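 also: actives lower the bound radioligand count which means they displace the ER ligand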
How it was run: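 Bovine uterine membranes; tritiated or iodinated radioligand; competitive displacement; 18 h; scintillation read; DMSO negative control; 25 uM duplicates, then concentration series for actives.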

[2] = biological target: chimpanzee Androgen Receptor (AR), AR (gene 747460) (UniProt O97775); assay: NVS_NR_cAR: NovaScreen (NVS) Nuclear Receptor Binding Assay for chimpanzee Androgen Receptor (AR) (AID 2283346);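 also: radioligand displacement from AR measured by scintillation counting in a cell-free assay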
How it was run: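 Cell-free radioligand displacement using receptor protein extracted from Sf9/Sf21 cells; bound radioligand measured by scintillation counting 72 hours after chemical dosing. Loss of signal versus DMSO baseline indicates binding; primary screen single-concentration in duplicate at 25 uM, actives followed in concentration series.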

[3] = biological target: Estrogen receptor (Homo sapiens) (UniProt P03372); assay: NVS_NR_hER: NovaScreen (NVS) Nuclear Receptor Binding Assay for human Estrogen Receptor (ER) (AID 2283348)
How it was run: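 Cell-free radioligand binding with protein extracted from MCF7 cells; scintillation counting 18 hours after dosing. Loss of signal versus DMSO baseline read as displacement; primary single-concentration screen at 25 uM in duplicate, actives retested in concentration series.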

[4] = biological target: Estrogen receptor (Homo sapiens) (UniProt P03372); assay: OT_ER_ERaERa_1440: Odyssey Thera (OT) 24-hour HEK293T Protein-Complementation Assay for Estrogen Receptor-alpha/-alpha Homodimer (AID 2283349);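 also: hits raise fluorescence above DMSO for agonists and antagonists alike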
How it was run: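 Readout is the rise in mean fluorescence from reporter fragment complementation when ERα LBD (aa 310-547) units dimerize in HEK293T cells. Measured 24 h after dosing and analysed as increase over DMSO control.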

[5] = biological target: Estrogen receptor (Homo sapiens) (UniProt P03372); assay: OT_ER_ERaERa_0480: Odyssey Thera (OT) 8-hour HEK293T Protein-Complementation Assay for Estrogen Receptor-alpha/-alpha Homodimer (AID 2283351);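 also: rise in fluorescence from reassembled reporter fragments on ERα LBD homodimer in nucleus or whole cell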
How it was run: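 HEK293T, stable ERα LBD (aa 310-547) PCA homodimer; 8 h compound exposure; fluorescence intensity, laser scanning cytometer; positive fitting direction, DMSO baseline.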

[6] = biological target: Estrogen receptor beta (Homo sapiens) (UniProt Q92731); assay: OT_ER_ERbERb_0480: Odyssey Thera (OT) 8-hour HEK293T Protein-Complementation Assay for Estrogen Receptor-beta/-beta Homodimer (AID 2283357);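 also: active means signal gain over DMSO baseline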
How it was run: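 Readout: increase in mean fluorescence intensity (nucleus for agonists; nucleus plus cytoplasm for antagonists) relative to DMSO, from a reporter-fragment complementation of human ER-beta LBD homodimer in HEK293T cells dosed 8 hours.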

[7] = biological target: Glucocorticoid receptor (Homo sapiens) (UniProt P04150); assay: NVS_NR_hGR: NovaScreen (NVS) Nuclear Receptor Binding Assay for human Glucocorticoid Receptor (GR) (AID 2283363);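 as to AC50: activity is loss of specific radioligand binding signal relative to DMSO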
How it was run: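 Cell-free radioligand binding with extracted receptor protein, read by filter-based scintillation counting 16 hours after dosing. Loss of specific signal versus DMSO baseline was scored. Primary screen ran in duplicate at 25 uM; actives were followed up in concentration series.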

[8] = biological target: T1, Estrogen receptor (Homo sapiens) + Estrogen receptor beta (Homo sapiens) (UniProt P03372+Q92731); assay: OT_ER_ERaERb_0480: Odyssey Thera (OT) 8-hour HEK293T Protein-Complementation Assay for Estrogen Receptor-alpha/-beta Heterodimer (AID 2283352)
How it was run: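 Increase in mean fluorescence intensity, measured by laser scanning plate cytometry, reported ER-alpha/ER-beta LBD complementation in HEK293T cells after 8 h chemical exposure. DMSO served as baseline; basal signal is low, punctate and cytoplasmic.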

[9] = biological target: T1, Estrogen receptor (Homo sapiens) + Estrogen receptor beta (Homo sapiens); assay: OT_ER_ERaERb_1440: Odyssey Thera (OT) 24-hour HEK293T Protein-Complementation Assay for Estrogen Receptor-alpha/-beta Homodimer (AID 2283356);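 also: heteromer of ER alpha and ER beta binding domains; hits raise reporter fluorescence and both agonists and antagonists give an increase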
How it was run: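 Heterodimerisation of ERα (aa 310-547) and ERβ (aa 263-489) ligand binding domains was tracked as fluorescence gain in stably transfected HEK293T cells following 24 h dosing, normalised to DMSO controls.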

[10] = biological target: Androgen Receptor/SRC-1 Co-activator, AR (gene 367) (UniProt P10275); assay: OT_AR_ARSRC1_0960: Odyssey Thera (OT) 16-hour HEK293T Protein-Complementation Assay for Androgen Receptor/SRC-1 Co-activator (AID 2283353);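 also: actives raise the signal above DMSO so potency reflects increased AR and SRC-1 complex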
How it was run: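 Split-Venus PCA, AR/SRC-1 fusions, stable HEK293T; 16 h compound exposure; imaged at 488 and 635 nm; N/C ratio (488 nm channel), min 400 cells/image; positive-direction fit, DMSO baseline.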

[11] = biological target: Androgen Receptor/SRC-1 Co-activator, AR (gene 367) (UniProt P10275); assay: OT_AR_ARSRC1_0480: Odyssey Thera (OT) 8-hour HEK293T Protein-Complementation Assay for Androgen Receptor/SRC-1 Co-activator (AID 2283354);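 also: hits raise the complementation signal above DMSO so AC50 marks enhancers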
How it was run: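 HEK293T cells stably expressing AR and SRC-1 fused to split Venus YFP fragments via (Gly4Ser)2 linkers were read 8 h after compound dosing. Complementation was imaged at 488 and 635nm, and nuclear/cytoplasmic fluorescence ratio (488nm) was taken over ≥400 cells; gain-of-signal versus DMSO.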

[12] = system: guinea pig Histamine Receptor (H2), gene 100729734; assay: NVS_GPCR_gH2: NovaScreen (NVS) G Protein-Coupled Receptor Assay for guinea pig Histamine Receptor (H2) (AID 2283342)
How it was run: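 Radioligand displacement on guinea pig striatal membranes, 1 h after dosing, filter-based scintillation counting; loss of signal versus DMSO. Single-point screen at 25 uM in duplicate, then concentration-response up to 50 uM.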

[13] = biological target: Retinoic acid receptor alpha (Homo sapiens) (UniProt P10276); assay: NVS_NR_hRAR_Antagonist: NovaScreen (NVS) Nuclear Receptor Binding Assay for human Retinoic Acid Alpha Receptor Antagonism (RAR) (AID 2283358)
How it was run: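 Cell-free TR-FRET binding assay on extracted receptor protein, run in antagonist mode; signal read 2 hours after chemical dosing. Loss of signal was fitted relative to DMSO baseline. Screened at 25 uM in duplicate, actives followed up in concentration series.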

[14] = biological target: human Peroxisome Proliferator-activated Receptor alpha (PPARa), PPARA (gene 5465) (UniProt Q07869); assay: NVS_NR_hPPARa: NovaScreen (NVS) Nuclear Receptor Binding Assay for human Peroxisome Proliferator-activated Receptor alpha (PPARa) (AID 2283359);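 also: activity means loss of TR-FRET signal versus DMSO baseline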
How it was run: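 Cell-free binding assay with extracted human protein, read by TR-FRET 1 h after chemical dosing. Loss of signal relative to DMSO baseline indicates binding. Primary screen used duplicate single concentration (25 uM); actives followed up in concentration series.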

[15] = biological target: Retinoic acid receptor alpha (Homo sapiens) (UniProt P10276); assay: NVS_NR_hRARa_Agonist: NovaScreen (NVS) Nuclear Receptor Binding Assay for human Retinoic Acid Alpha Receptor Agonism (RAR) (AID 2283361)
How it was run: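 Cell-free TR-FRET binding read-out with extracted human RARα protein, read 2 h after compound addition. Gain of signal scored against DMSO baseline. Primary screen at a single 25 uM in duplicate; actives then retested in concentration series.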

[16] = system: NCBI gene 100848466; assay: NVS_NR_bPR: NovaScreen (NVS) Nuclear Receptor Binding Assay for bovine Progextron Receptor (PR) (AID 2283343);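 as to AC50: actives lower bound radioligand signal below DMSO meaning displacement of the label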
How it was run: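 Bovine uterine membrane preparation, cell-free; radioligand competitive displacement measured by scintillation counting 18 hours after dosing. Loss of signal versus DMSO baseline indicates binding; primary HTS single concentration 25 uM in duplicate, actives followed in concentration series.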

[17] = biological target: human Constitutive Androstane Receptor (CAR), NR1I3 (gene 9970) (UniProt Q14994); assay: NVS_NR_hCAR_Antagonist: NovaScreen (NVS) Nuclear Receptor Binding Assay for human Constitutive Androstane Receptor Antagonism (CAR) (AID 2283344)
How it was run: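 Cell-free TR-FRET binding read 1 h after dosing, antagonist mode; loss of signal versus DMSO baseline. Primary screen in duplicate at a single 25 uM; actives retested in concentration series.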

[18] = biological target: rat Mineralocorticoid Receptor (MR), Nr3c2 (gene 25672) (UniProt P22199); assay: NVS_NR_rMR: NovaScreen (NVS) Nuclear Receptor Binding Assay for rat Mineralocorticoid Receptor (MR) (AID 2283355)
How it was run: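 Cell-free radioligand binding to MR in adrenalectomized rat brain supernatant, scintillation counted 24 h after dosing. Loss of signal versus DMSO baseline marks displacement. Primary screen in duplicate at 25 uM; actives retested as concentration series.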

[19] = biological target: PGR (gene 5241) (UniProt P06401); assay: NVS_NR_hPR: NovaScreen (NVS) Nuclear Receptor Binding Assay for human Progestron Receptor (PR) (AID 2283360)
How it was run: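 Competitive displacement of a labelled radioligand from T47D-derived receptor protein is measured in a cell-free format. Initial testing uses 25 uM in duplicate, with positive and negative controls on every plate.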

Measured: AC50

Chain of Androgen Receptor/SRC-1 Co-activator, AR (gene 367) (P10275 whole entry, looked up, the tested form may be a part): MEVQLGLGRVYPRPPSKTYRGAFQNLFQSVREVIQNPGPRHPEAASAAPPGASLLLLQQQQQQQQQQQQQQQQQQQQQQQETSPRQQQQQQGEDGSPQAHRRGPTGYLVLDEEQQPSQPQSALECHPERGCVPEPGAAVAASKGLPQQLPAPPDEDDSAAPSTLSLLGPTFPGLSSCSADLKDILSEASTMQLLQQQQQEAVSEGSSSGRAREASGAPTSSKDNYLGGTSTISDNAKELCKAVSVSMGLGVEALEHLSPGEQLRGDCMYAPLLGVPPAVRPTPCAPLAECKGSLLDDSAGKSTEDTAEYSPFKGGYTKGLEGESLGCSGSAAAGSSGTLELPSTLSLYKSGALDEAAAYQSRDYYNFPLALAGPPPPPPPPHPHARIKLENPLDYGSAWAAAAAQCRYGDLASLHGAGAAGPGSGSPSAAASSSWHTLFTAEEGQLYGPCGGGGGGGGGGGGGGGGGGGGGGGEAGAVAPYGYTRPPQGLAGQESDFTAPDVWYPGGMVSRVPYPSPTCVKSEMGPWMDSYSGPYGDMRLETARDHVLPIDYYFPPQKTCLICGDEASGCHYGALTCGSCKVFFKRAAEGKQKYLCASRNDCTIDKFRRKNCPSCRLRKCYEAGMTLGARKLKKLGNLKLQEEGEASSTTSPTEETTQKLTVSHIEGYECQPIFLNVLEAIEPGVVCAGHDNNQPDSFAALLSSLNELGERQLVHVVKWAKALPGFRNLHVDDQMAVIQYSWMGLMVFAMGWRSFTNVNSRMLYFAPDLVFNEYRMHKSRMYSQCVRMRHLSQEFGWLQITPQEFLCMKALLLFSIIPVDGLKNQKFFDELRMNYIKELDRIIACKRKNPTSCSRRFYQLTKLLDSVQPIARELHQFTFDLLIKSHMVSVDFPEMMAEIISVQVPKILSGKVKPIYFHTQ
Chain of Estrogen receptor beta (Homo sapiens) (Q92731 whole entry, looked up, the tested form may be a part): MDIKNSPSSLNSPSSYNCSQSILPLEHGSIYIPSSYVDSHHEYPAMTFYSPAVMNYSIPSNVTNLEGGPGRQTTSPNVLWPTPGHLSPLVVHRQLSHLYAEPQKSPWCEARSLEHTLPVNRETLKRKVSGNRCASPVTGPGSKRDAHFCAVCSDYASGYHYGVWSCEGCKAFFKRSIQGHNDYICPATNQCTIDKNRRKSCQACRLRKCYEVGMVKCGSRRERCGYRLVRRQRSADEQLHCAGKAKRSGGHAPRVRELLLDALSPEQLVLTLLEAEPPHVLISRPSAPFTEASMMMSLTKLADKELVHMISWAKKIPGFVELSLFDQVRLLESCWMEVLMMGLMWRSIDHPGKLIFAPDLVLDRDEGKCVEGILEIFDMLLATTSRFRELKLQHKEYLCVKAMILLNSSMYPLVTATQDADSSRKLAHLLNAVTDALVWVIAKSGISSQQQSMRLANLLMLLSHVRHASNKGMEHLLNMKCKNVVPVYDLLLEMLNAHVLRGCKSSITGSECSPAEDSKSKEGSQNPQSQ
Chain of Glucocorticoid receptor (Homo sapiens) (P04150 whole entry, looked up): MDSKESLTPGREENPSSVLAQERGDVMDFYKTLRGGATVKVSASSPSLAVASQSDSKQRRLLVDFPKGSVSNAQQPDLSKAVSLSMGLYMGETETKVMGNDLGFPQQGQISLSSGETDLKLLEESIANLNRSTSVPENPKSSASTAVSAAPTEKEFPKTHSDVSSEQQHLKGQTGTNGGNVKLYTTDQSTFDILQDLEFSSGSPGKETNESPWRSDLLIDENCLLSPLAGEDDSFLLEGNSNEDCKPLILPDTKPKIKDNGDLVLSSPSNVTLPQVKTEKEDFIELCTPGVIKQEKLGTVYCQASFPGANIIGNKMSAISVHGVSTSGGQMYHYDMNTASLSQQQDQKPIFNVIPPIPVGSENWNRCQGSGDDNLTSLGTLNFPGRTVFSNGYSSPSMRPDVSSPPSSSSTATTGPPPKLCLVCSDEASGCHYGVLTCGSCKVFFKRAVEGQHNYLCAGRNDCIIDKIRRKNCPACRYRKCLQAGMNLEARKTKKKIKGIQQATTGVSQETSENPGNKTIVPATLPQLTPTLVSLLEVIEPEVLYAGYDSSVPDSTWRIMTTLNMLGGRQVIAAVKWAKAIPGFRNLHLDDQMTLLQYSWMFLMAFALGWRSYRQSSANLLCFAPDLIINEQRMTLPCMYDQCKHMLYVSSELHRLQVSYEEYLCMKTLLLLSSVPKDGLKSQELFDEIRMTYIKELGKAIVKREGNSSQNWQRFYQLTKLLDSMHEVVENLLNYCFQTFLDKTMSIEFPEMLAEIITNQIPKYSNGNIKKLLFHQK
Chain of bovine Estrogen Receptor (ER), ESR1 (gene 407238) (P49884 whole entry, looked up): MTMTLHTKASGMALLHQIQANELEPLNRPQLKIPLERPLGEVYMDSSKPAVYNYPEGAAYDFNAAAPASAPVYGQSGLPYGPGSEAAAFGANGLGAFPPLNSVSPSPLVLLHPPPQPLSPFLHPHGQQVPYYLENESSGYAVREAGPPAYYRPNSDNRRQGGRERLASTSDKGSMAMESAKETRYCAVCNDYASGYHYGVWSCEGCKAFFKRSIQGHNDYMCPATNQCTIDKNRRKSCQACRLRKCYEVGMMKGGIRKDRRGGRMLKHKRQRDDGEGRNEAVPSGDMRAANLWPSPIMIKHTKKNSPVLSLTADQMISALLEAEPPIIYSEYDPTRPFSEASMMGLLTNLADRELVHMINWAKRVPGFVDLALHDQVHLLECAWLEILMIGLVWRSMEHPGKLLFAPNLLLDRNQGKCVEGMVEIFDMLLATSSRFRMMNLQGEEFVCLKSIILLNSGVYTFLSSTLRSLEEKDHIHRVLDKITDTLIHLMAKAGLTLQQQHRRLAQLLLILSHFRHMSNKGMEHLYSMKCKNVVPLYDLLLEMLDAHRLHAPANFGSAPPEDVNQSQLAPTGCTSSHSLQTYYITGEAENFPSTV
Chain of human Peroxisome Proliferator-activated Receptor alpha (PPARa), PPARA (gene 5465) (Q07869 whole entry, looked up): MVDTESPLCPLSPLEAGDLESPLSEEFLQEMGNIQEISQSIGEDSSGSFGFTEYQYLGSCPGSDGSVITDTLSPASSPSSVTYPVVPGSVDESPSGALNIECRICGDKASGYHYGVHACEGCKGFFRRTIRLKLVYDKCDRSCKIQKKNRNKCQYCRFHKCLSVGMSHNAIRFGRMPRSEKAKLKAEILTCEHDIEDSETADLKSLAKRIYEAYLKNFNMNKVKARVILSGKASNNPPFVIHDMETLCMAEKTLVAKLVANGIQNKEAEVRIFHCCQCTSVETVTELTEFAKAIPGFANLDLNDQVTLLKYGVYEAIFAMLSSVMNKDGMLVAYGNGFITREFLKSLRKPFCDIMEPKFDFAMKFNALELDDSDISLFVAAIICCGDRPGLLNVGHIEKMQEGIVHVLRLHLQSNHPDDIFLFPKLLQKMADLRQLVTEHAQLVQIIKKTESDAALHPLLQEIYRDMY
T1 sequence (P03372 whole entry, looked up, the tested form may be a part): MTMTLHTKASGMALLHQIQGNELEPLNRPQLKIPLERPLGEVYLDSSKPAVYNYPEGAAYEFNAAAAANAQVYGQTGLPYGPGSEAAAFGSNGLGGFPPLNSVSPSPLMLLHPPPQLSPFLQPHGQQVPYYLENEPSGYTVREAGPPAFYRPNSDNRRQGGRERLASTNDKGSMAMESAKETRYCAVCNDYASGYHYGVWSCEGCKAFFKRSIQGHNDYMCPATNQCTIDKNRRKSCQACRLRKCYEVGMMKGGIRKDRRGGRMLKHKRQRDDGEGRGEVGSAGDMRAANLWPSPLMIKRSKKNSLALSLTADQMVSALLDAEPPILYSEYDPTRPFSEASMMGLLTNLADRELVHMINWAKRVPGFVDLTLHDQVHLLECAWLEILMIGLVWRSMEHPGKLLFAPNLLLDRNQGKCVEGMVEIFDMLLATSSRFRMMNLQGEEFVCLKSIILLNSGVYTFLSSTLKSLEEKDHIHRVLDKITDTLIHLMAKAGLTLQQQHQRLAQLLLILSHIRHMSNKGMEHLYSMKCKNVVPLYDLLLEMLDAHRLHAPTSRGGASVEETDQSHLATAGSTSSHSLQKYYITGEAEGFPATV
T1 sequence (Q92731 whole entry, looked up, the tested form may be a part): as the sequence (Q92731 whole entry, looked up, the tested form may be a part) above
Chain of Estrogen receptor (Homo sapiens) (P03372 whole entry, looked up, the tested form may be a part): as the sequence (P03372 whole entry, looked up, the tested form may be a part) above
Chain of chimpanzee Androgen Receptor (AR), AR (gene 747460) (O97775 whole entry, looked up): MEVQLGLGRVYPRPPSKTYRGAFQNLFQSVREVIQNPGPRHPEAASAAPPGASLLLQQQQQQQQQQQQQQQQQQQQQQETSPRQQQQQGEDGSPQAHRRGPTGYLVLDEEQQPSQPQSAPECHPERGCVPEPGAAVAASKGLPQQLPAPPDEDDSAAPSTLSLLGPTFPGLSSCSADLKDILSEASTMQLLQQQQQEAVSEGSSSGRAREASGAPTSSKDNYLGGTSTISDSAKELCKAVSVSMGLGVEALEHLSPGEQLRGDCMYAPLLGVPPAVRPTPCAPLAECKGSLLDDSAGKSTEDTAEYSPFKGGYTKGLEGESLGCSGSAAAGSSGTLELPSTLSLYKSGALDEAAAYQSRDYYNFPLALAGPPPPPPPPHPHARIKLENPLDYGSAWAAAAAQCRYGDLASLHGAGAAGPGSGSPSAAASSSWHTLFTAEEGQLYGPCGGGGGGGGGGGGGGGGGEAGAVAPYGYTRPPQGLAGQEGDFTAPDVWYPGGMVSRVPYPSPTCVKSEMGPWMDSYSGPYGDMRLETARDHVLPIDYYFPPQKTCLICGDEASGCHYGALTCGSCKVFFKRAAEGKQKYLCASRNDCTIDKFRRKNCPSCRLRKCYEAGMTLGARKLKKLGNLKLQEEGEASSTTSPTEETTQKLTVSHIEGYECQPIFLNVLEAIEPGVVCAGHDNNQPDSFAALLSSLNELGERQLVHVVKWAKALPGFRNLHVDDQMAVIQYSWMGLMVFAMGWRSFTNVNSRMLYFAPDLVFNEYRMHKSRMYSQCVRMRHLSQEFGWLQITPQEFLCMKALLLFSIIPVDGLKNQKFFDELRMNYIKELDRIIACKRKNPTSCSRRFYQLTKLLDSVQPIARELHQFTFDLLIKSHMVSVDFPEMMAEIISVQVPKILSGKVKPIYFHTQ

O=C1OC2(c3ccc(O)cc3Oc3cc(O)ccc32)c2ccccc21
active: [1] 15.8 µM | [2] 13.5 µM | [3] 9.78 µM | [7] 25 µM
inactive: [2] | [3] | [4] | [5] | [6]

CCOCC(C)O (centres undefined)
inactive: [1] | [3] | [4] | [8] | [9] | [6]

CC1(C)CC(=O)CC(C)(C)N1
inactive: [1] | [2] | [7]

CC/C=C\CCOC(C)OCC (centres undefined)
inactive: [1] | [3]

CN(C)CCC=C1c2ccccc2CCc2ccccc21
inactive: [1] | [3]

CC(C)(CO)CO
inactive: [1] | [4] | [5] | [8] | [10] | [11] | [9]

CCC(=O)OC(C)(C)C1CC=C(C)CC1 (centres undefined)
inactive: [1] | [3] | [4] | [5] | [8] | [9] | [6]

Cc1cccc(O)c1
inactive: [1] | [3] | [4] | [5] | [8] | [9] | [6]

CCCCCCCCCOS(=O)(=O)O
active: [3] 11.1 µM
inactive: [1] | [4] | [5] | [8] | [9] | [6]

Cc1cc(O)c2c(c1)C(=O)c1cc(O)cc(O)c1C2=O
inactive: [1]

CC/C(=C(\c1ccccc1)c1ccc(OCCN(C)C)cc1)c1ccccc1
active: [12] 4.7 µM and 1.19 µM | [2] 19.4 µM | [7] 3.08 µM and 6.38 µM
inactive: [2] | [13] | [14] | [15] | [7]

CCC(C)(C)C1CCC(=O)CC1
inactive: [4] | [5] | [10] | [11]
active: [1] 4.52 µM | [3] 0.983 µM

CC(O)CN (centres undefined)
inactive: [1] | [3] | [4] | [5] | [8] | [9] | [6]

C=CC(=O)OCC(CO)(COC(=O)C=C)COC(=O)C=C
inactive: [1] | [3]
active: [7] 4.96 µM

CCCCCC(=O)O[C@]1(C(C)=O)CC[C@H]2[C@@H]3CCC4=CC(=O)CC[C@]4(C)[C@H]3CC[C@@]21C
inactive: [1] | [4] | [8] | [6]
active: [2] 1.12 µM | [9] 4.65 µM | [7] 0.0187 µM

CCCCCCCCOC(=O)c1ccc(O)cc1
active: [3] 2.7 µM | [4] 32.8 µM | [5] 20.9 µM | [8] 10.1 µM | [9] 24 µM | [6] 8.39 µM
inactive: [1] | [13] | [7]

O=C(Nc1cccc(Cl)c1)OCC#CCCl
inactive: [1] | [3]

CC(=O)CC(=O)N(C)C
inactive: [1] | [2] | [3] | [4] | [5] | [8] | [9] | [6]

C[C@]12CC[C@@H]3c4ccc(O)cc4CC[C@H]3[C@@H]1CC[C@@H]2O
active: [16] 0.00898 µM | [18] 4.96 µM | [7] 384 nM and 359 nM
inactive: [17] | [7]

CC(=O)OC(C)(C)C1CC=C(C)CC1 (centres undefined)
inactive: [1] | [4] | [5]

CCCCCCCCCCCCOCCOS(=O)(=O)O
active: [3] 22.8 µM | [13] 16.2 µM | [14] 5.08 µM
inactive: [1] | [4] | [5]

CC/C=C\CCCCCCCCCCOC(C)=O
inactive: [1]

C#C[C@]1(O)CC[C@H]2[C@@H]3CCc4cc(O)ccc4[C@H]3CC[C@@]21C
inactive: [14]
active: [16] 0.051 µM | [2] 966 nM and 80.5 nM | [18] 3.63 µM | [19] 0.221 µM | [7] 304 nM and 305 nM and 1.43 µM

CC(=O)C1C(=O)C=C(C)OC1=O (centres undefined)
inactive: [1] | [3] | [4] | [5] | [8] | [6]

CC(C)(C)c1ccc(S)cc1
inactive: [4] | [5] | [9] | [6]
active: [1] 0.551 µM | [3] 0.283 µM

CCCCCCOc1ccc(O)cc1
inactive: [1]
active: [3] 12 µM | [4] 13.6 µM | [5] 18.3 µM | [8] 12 µM | [10] 75.1 µM | [11] 78.3 µM | [9] 11.9 µM | [6] 11.9 µM

CCC(C)(C)c1cc(O)c(C(C)(C)CC)cc1O
inactive: [1] | [3]

COc1ccccc1O
inactive: [1] | [3] | [4] | [5] | [9] | [6]

C[C@H](CCC(=O)O)[C@H]1CC[C@H]2[C@@H]3CC[C@@H]4C[C@H](O)CC[C@]4(C)[C@H]3CC[C@]12C
inactive: [1]

O=C(c1ccc(OCCN2CCCCC2)cc1)c1c(-c2ccc(O)cc2)sc2cc(O)ccc12
active: [12] 4.18 µM | [17] 38.5 µM | [2] 25 µM | [14] 6.51 µM and 6.99 µM and 5.41 µM | [7] 6.7 µM [middle of 4 runs]
inactive: [16] | [2]
